Measured values: PubChem BioAssay (Tox21)
Active and inactive are the calls of the source. Calls follow the shape of the dose curve; as a rule, active = well fitted cell-killing curve with a large enough effect in the repeat runs; inconclusive = weak or mixed curves, or effect the other way; inactive = flat fitted curve, though single readings scatter.

Test: qHTS assay to identify small molecule HDAC inhibitors - cell viability counter screen (AID 1259365); also: nearly all actives have a fitted effect of over 50% in size
Details: HCT-116 viability, CellTiter-Glo ATP luminescence, 2 h; series mostly up to 92.4 µM
Source text: U.S. Tox21 Program National Center for Advancing Translational Sciences [NCATS] NIH Chemical Genomics Center [NCGC] U.S. Environmental Protection Agency [EPA] National Institutes of Environmental Health Sciences [NIEHS] National Toxicology Program [NTP] U.S. Food and Drug Administration [FDA] Tox21 Assay Overview: Histone deacetylases (HDACs) are a group of epigenetic enzymes that regulate gene expression by histone deacetylation. HDACs are capable of introducing epigenetic modifications and such aberrations contribute to the onset and progression of several human diseases, thus making HDACs a popular therapeutic target. For identifying endogenous class I/II HDAC inhibitors a homogenous, luminogenic HDAC I/II cell based assay was used to measure the relative activity of class I and II HDACs from cells. Wild type HCT-116 cells were used to screen Tox21 compound libraries for identifying class I/II HDAC inhibitors.
Tox21 Assay Protocol Summary: HCT-116 cells were dispensed at 1,500 per well in 5uL of culture medium into white solid bottom 1536-well plates (Greiner Bio-One, Monroe, NC) using a Multidrop Combi (Thermo Scientific, Waltham, MA) dispenser. The assay plates were incubated at 37 C and 5% CO2 for an overnight, and then 23nL of compounds dissolved in DMSO and positive control were transferred using a Pintool station (Wako, San Diego, CA). The assay plates were incubated at 37C and 5% CO2 for 2hr. After compound treatment, 4uL of CellTiter-Glo reagent (Promega Corporation, Madison, WI) was added to each well of the assay plates using Flying Reagent Dispenser (FRD, Aurora Discovery, San Diego, CA) and incubated the assay plates at room temperature for 30min. The luminescence signal was quantified using a ViewLux plate reader (Perkin Elmer, Shelton, CT).

Row | Compound | outcome
1 | Cc1ncc(CSSCc2cnc(C)c(O)c2CO)c(CO)c1O | inactive
2 | [O-][N+](=Nc1ccccc1)c1ccccc1 | inactive
3 | CCCOCC(C)OCC(C)O (stereo not given) | inactive
4 | CCCCCCCCCCCl | inactive
5 | CCN(CC)C(=O)c1ccc(O)c(OC)c1 | inactive
6 | NCCN1CCNC1=O | inactive
7 | COc1cccc(Br)c1 | inactive
8 | Cc1nc(-c2ccc(OCC(C)C)c(C#N)c2)sc1C(=O)O | inactive
9 | C=CCSCC1Nc2cc(Cl)c(S(N)(=O)=O)cc2S(=O)(=O)N1 (stereo not given) | inactive
10 | Cn1cnc2c(=O)[nH]c(N)nc21 | inactive
11 | O=C(CCOCCOCCOCCOCCC(=O)Nc1c(I)cc(I)c(C(=O)O)c1I)Nc1c(I)cc(I)c(C(=O)O)c1I | inactive
12 | CCCCCOC(=O)Nc1nc(=O)n([C@@H]2O[C@H](C)[C@@H](O)[C@H]2O)cc1F | inactive
13 | CC(C)[C@H](N)C(=O)OCCOCn1cnc2c(=O)[nH]c(N)nc21 | inactive
14 | Oc1cc(O)c2c(c1)O[C@H](c1ccc(O)c(O)c1)[C@H](O)C2 | inactive
15 | COC[C@H](c1ccc(C(F)(F)F)cc1)N1CCN(C2(C)CCN(C(=O)c3c(C)ncnc3C)CC2)C[C@H]1C | inactive
16 | c1ccc(CCCc2ccccn2)cc1 | inactive
17 | NC(CS)C(=O)O (stereo not given) | inactive
18 | COC(=O)[C@H]1[C@H]2C[C@@H]3c4[nH]c5cc(OC)ccc5c4CCN3C[C@H]2C[C@@H](OC(=O)COc2ccc(OC)cc2)[C@@H]1OC | inactive
19 | C[C@H](O)C(=O)Nc1c(I)c(C(=O)NC(CO)CO)c(I)c(C(=O)NC(CO)CO)c1I | inactive
20 | CC(C)COC(=O)C(C)C | inactive

Row | Compound | outcome
21 | CCCCCCCCN(C)CCCCCCCC | inactive
22 | N[C@@H](CS)C(=O)O | inactive
23 | CCCCCCCCCCCCCCCCCCOCC(O)CO (stereo not given) | inactive
24 | CC(C)CCOC(=O)CC(C)C | inactive
25 | Nc1ccn(C2CO[C@H](CO)O2)c(=O)n1 (stereo not given in full) | inactive
26 | CC(C)N1C(=O)c2ccccc2C1=O | inactive
27 | CCCCN(CCO)CCO | inactive
28 | CCCCCCCCC=O | inactive
29 | C/C=C1\C(=O)C[C@H]2[C@@H]3CCC4=CC(=O)CC[C@]4(C)[C@H]3CC[C@]12C | inactive
30 | CCCCCCCCCCCCCCC | inactive
31 | CCCCNc1ccccc1 | inactive
32 | CCOC(=O)[C@H](CCc1ccccc1)N[C@@H](C)C(=O)N1CCC[C@H]1C(=O)O | inactive
33 | O=C1C(CCS(=O)c2ccccc2)C(=O)N(c2ccccc2)N1c1ccccc1 (stereo not given) | inactive
34 | O=C1OC(=O)c2cc([N+](=O)[O-])ccc21 | inactive
35 | COC(C(=O)O)c1ccccc1 (stereo not given) | inactive
36 | CSc1nc(NC2CC2)nc(NC(C)(C)C)n1 | inactive
37 | Cc1nccn1CC1CCc2c(c3ccccc3n2C)C1=O (stereo not given) | inactive
38 | C1=C\CC/C=C\CC/C=C\CC/1 | inactive
39 | CCC(C)OC(=O)N1CCCCC1CCO (stereo not given) | inactive
40 | COc1ccc(COC=O)cc1 | inactive
